Measurements as given in PubChem BioAssay AID759 (NMMLSC, 2007).
In all, about 190,000 compounds went through this assay and about 270 (0.14%) were called active. Inconclusive results (about 2%) are left out. This is one part of a sample in which actives are shown more often than they occur. Unmarked numbers belong to inactive results.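 Rule for the calls: active = GTP binding activity at least 20% away from the 100% baseline, either lowered as inhibitor or raised as activator; inconclusive = flagged as likely green fluorescent, judged across all proteins in the well; inactive = the rest.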

molecular target: GTPase HRas (Homo sapiens) (UniProt P01112); assay: HRas wt fluorescent GTP binding changes, either direction – biochemical, wildtype, bead-based flow cytometry, multiplex, primary screen (AID 759); details: GST-Ras wt beads, Bodipy-FL-GTP binding, at 10 µM, actives lie on both sides;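 note: 0% = unlabeled GTP competition control and 100% = no-compound control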
Sequence (P01112 whole entry, looked up): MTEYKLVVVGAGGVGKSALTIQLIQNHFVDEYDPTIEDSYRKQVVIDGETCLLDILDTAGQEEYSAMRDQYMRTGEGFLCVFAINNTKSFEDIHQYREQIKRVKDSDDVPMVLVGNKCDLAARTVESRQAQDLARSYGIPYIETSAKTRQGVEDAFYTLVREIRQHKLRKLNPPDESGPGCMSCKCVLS

Compound	GTP binding activity
CCC(=O)OCCNc1nc(-c2ccccc2)nc2ccccc12	98%
COc1ccc(Cc2nnc(NC(=O)c3cc(OC)c(OC)c(OC)c3)s2)cc1OC	94%
O=C(COC(=O)c1cnc(Cl)c(Cl)c1)NCc1ccco1	97%
CN1C(=O)/C(=N/OC(=O)c2ccccc2Br)c2ccccc21	91%
Cc1cc2nc(C(F)(F)F)cc(-c3cccs3)n2n1	90%
CC(C)(O)C#Cc1ncc(C(F)(F)F)cc1Cl	98%
Cc1cc(C)cc(NC(=O)N2CCCCCCC2)c1	100%
N#CC1=C(N)Oc2[nH]c(=S)[nH]c(=O)c2C12C(=O)Nc1ccccc12 (stereo not drawn)	96%
O=C(CNCc1ccc(Cl)cc1)Nc1cccc(C(=O)O)c1	95%
C=C(C)C1CC=C(C)/C(=N/NC(=O)CCCNc2cccc(C)c2)C1 (stereo not drawn)	96%
COc1cc2nc(CN(C)Cc3ccc(F)cc3)[nH]c(=O)c2cc1OC	97%
O=C(CN1CCN(S(=O)(=O)/C=C/c2ccccc2)CC1)Nc1ccc(N2CCOCC2)cc1	99%
Cn1c(-c2ccc(F)cc2)cnc1SCC(=O)NNC(=O)Cc1ccccc1	99%
O=C(COc1ccccc1Cl)Nc1ccc(C(=O)c2ccc(C(=O)O)cc2)cc1	100%
CCOC(=O)c1ccc(N/C(=N/S(=O)(=O)c2ccccc2)c2ccccc2)cc1	97%
C/C=N/NC(=O)CCCC(=O)N/N=C/C	103%
CCOC(=O)CN1CCC(c2ccccc2)CC1	98%
O=C(Nc1ccccc1C(=O)N1CCOCC1)c1ccc(CSc2ccccc2)cc1	100%
CC1Cc2ccccc2N1C1=CC(=O)CC(C)(C)C1 (stereo not drawn)	99%
O=C(Nc1ccccc1F)c1ccccc1-c1ccc(C(F)(F)F)cc1	104%
Cc1ccc(C(=O)O)cc1NC(=O)c1ccc(Cn2nc(C)c(Cl)c2C)o1	100%
COc1ccc(S(=O)(=O)N2CCOCC2)cc1NC(=O)CSc1ncnc2ccccc12	93%
CC(CC(=O)O)CC(=O)NNC(=O)c1cccc(Br)c1 (stereo not drawn)	95%
CCC(C)NC(=O)Cn1nc(C(F)(F)F)c2c1CCC2 (stereo not drawn)	100%

Compound	GTP binding activity
CN1CCN(C(=O)N2c3ccccc3CCc3ccccc32)CC1	102%
CC(C)OCCCNC(=S)N1CCC(C(=O)c2ccc3c(c2)OCCO3)CC1	95%
O=C(CC12CC3CC(CC(C3)C1)C2)NCc1ccco1	96%
Cc1ccc(NC(=S)N(CCN(C)C)Cc2cccs2)cc1C	93%
COc1cc(N/C=C2\CC(=O)NC(C)=C2C#N)cc(OC)c1OC	102%
c1csc(-c2nnc(COc3ccc4c(c3)OCO4)o2)c1	96%
CCCCNC(=O)Nc1c(C)cc(SC#N)cc1C	95%
O=C(NCc1ccncc1)C(=O)NCc1ccco1	97%
CN(/C(=N/S(=O)(=O)c1cccs1)c1ccccc1)c1ccc(O)cc1	88%
COC(=O)c1nn(-c2cccc(Cl)c2)ccc1=O	97%
COC(=O)C1=C(C)NC(=O)/C1=C/c1ccc(CNS(=O)(=O)c2ccc(C)cc2)o1	97%
Nc1ncnc(Nc2cccc(Cl)c2Cl)n1	97%
CN1CCN(CCCCOc2ccccc2-c2ccccc2)CC1	99%
FC(F)(F)c1cccc(Cc2noc(CN3CCC(N4CCCCC4)CC3)n2)c1	104%
Cc1cccc(NC(=S)Nc2ccc(Cl)c(Cl)c2)c1	95%
COC(=O)c1cccnc1NC(=S)NC(C)C	95%
NC(=O)c1ccccc1NC(=O)c1ccccc1F	101%
Cc1ccc(CN(Cc2cccnc2)C(=S)Nc2cccc(Cl)c2C)cc1	95%
COc1cc(C(=O)N[C@@H](C)C(=O)NCc2ccco2)cc(OC)c1OC	98%
CCOc1ccc(NS(=O)(=O)c2cc(C)c(C)cc2C)cc1	98%
COC(=O)Cc1c(O)ccn(Cc2cccc(C(F)(F)F)c2)c1=O	96%
Cc1cc(OC(=O)c2ccccc2Cl)ccc1N1C(=O)CCC1=O	97%
Cc1cc(OC(=O)c2ccccc2)c([N+](=O)[O-])c(=O)[nH]1	101%
Cc1ccc(Nc2c(F)c(F)c(F)c(F)c2C(=O)O)c(C)c1	124% [activator] (active)
